Source: paper PMC5540273 (PLoS ONE, 2017)

Key:
Conditions in all cases: concentration: 1 μM, replicates: in singlicate; n = 1
[1] = test system: PIK3C2G
[2] = test system: PIK3CA
[3] = test system: PIK3CB
[4] = test system: PIK3CD
[5] = test system: PIK3CG
[6] = test system: T1, PIK4CB
T1 construct: gene PI4KB

[7] = test system: PIKFYVE
[8] = test system: PIM1
[9] = test system: PIM2
[10] = test system: PIM3
[11] = test system: PIP5K1A
[12] = test system: PIP5K1C
[13] = test system: PIP5K2B
[14] = test system: T2, PIP5K2C
T2 construct: gene PIP4K2C

[15] = test system: T3, PKAC-alpha
T3 construct: gene PRKACA

[16] = test system: T4, PKAC-beta
T4 construct: gene PRKACB

[17] = test system: PKMYT1
[18] = test system: PKN1
[19] = test system: PKN2
[20] = test system: PLK1
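Further: KINOMEscan kinase panel screen.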

Row | Compound | %Inh [1] [%] | %Inh [2] [%] | %Inh [3] [%] | %Inh [4] [%] | %Inh [5] [%] | %Inh [6] [%] | %Inh [7] [%] | %Inh [8] [%] | %Inh [9] [%] | %Inh [10] [%] | %Inh [11] [%] | %Inh [12] [%] | %Inh [13] [%] | %Inh [14] [%] | %Inh [15] [%] | %Inh [16] [%] | %Inh [17] [%] | %Inh [18] [%] | %Inh [19] [%] | %Inh [20] [%]
1 | Cc1cc(-c2ccnc(Nc3cccc(C#N)c3)n2)cc(C)c1O [GSK1440913] | 24 | 1 | 0 | 47 | 67 | 97 | 90 | 0 | 0 | 0 | 11 | 70 | 61 | 94.9 | 3 | 0 | 6 | 0 | 14 | 0
2 | Cl.Cl.NCC(NC(=O)c1cc(-c2cccnc2)c(-c2ccnc3[nH]ccc23)s1)c1ccccc1 (stereo not shown) [GSK1323434] | 0 | 0 | 0 | 2 | 0 | 0 | 59 | 16 | 0 | 0 | 29 | 80 | 10 | 65 | 95.7 | 91.2 | 10 | 0 | 0 | 2
3 | Cc1cccc(Nc2nc(NCCN)ncc2C(N)=O)c1 [GSK1292139] | 0 | 0 | 0 | 2 | 2 | 22 | 0 | 28 | 35 | 58 | 50 | 83 | 15 | 20 | 0 | 0 | 7 | 18 | 29 | 6
4 | COc1cc(Nc2nccc(N3CCC(NC(=O)Nc4ccc5c(c4)OCO5)C3)n2)cc(OC)c1OC (stereo not shown) [GSK1379766] | 0 | 3 | 0 | 50 | 13 | 80 | 10 | 0 | 0 | 0 | 19 | 56 | 0 | 92.3 | 0 | 0 | 0 | 35 | 0 | 2
5 | CN(c1ccc(NC(=O)N2CCN(CCCN3CCOCC3)CC2)cc1)c1ccnc(Nc2ccc(CS(C)(=O)=O)cc2)n1.Cl [GW830899] | 0 | 0 | 0 | 0 | 0 | 100 | 0 | 16 | 0 | 0 | 0 | 26 | 32 | 55 | 0 | 29 | 25 | 0 | 0 | 3
6 | Cl.N#CCc1ccc(Nc2nccc(Nc3ccc(Oc4ccccc4)cc3)n2)cc1 [GW639905] | 7 | 0 | 0 | 0 | 0 | 0 | 13 | 0 | 0 | 0 | 26 | 34 | 20 | 78 | 0 | 0 | 0 | 39 | 0 | 0
7 | O=C(Nc1n[nH]c2cc(-c3cccs3)ccc12)C1CC1 [SB-731284] | 1 | 3 | 35 | 0 | 27 | 0 | 9 | 0 | 0 | 0 | 21 | 96.7 | 15 | 35 | 0 | 0 | 0 | 5 | 0 | 64
8 | Cc1ccc(O)cc1Nc1ccnc2cc(-c3ccc(CN4CCCCC4)o3)ccc12 [GW557777] | 16 | 0 | 0 | 0 | 0 | 0 | 0 | 0 | 2 | 7 | 0 | 0 | 0 | 0 | 5 | 0 | 0 | 0 | 0 | 0
9 | Cn1cc(-c2ccc3c(c2)CCN3C(=O)Cc2cc(F)cc(F)c2F)c2c(N)ncnc21 [GSK2634140] | 0 | 0 | 62 | 0 | 7 | 0 | 0 | 12 | 0 | 0 | 10 | 0 | 13 | 12 | 0 | 4 | 0 | 0 | 0 | 0
10 | COc1cc(Nc2ccnc3cc(-c4ccncc4)ccc23)cc(OC)c1OC.Cl [GW494610] | 0 | 0 | 0 | 0 | 0 | 0 | 0 | 11 | 0 | 0 | 0 | 36 | 8 | 27 | 0 | 2 | 0 | 0 | 7 | 0
11 | O=C1NC(=O)C(c2ccccc2Cl)=C1Nc1cccc(Cl)c1 [SB-342409] | 0 | 0 | 0 | 0 | 0 | 0 | 0 | 0 | 0 | 0 | 11 | 15 | 13 | 5 | 0 | 0 | 27 | 100 | 0 | 0
12 | CN(c1ccc(F)c(NC(=O)c2cccc(OC(C)(C)C#N)c2Cl)c1)c1ccc2nc(NC(=O)C3CC3)sc2n1 | 30 | 0 | 9 | 0 | 5 | 0 | 50 | 0 | 14 | 6 | 34 | 0 | 3 | 0 | 17 | 0 | 4 | 4 | 0 | 0
13 | Cc1ccc(NC(=O)c2ccc(Cl)c(Cl)c2)cc1-c1ccc(C(=O)Nc2ccncc2)cc1 [GSK1398460] | 0 | 3 | 69 | 0 | 0 | 3 | 0 | 0 | 0 | 3 | 0 | 0 | 0 | 0 | 13 | 7 | 31 | 1 | 15 | 0
14 | O=C(Nc1n[nH]c2nc(-c3ccccc3O)ccc12)C1CC1 [SB-711880] | 0 | 0 | 0 | 0 | 17 | 24 | 30 | 0 | 0 | 0 | 0 | 77 | 0 | 43 | 0 | 0 | 7 | 0 | 0 | 0
15 | Cc1ccc(O)cc1Nc1ccnc2ccc(C(C)(C)C)cc12 [GW856805] | 39 | 13 | 40 | 56 | 22 | 47 | 18 | 37 | 5 | 18 | 0 | 0 | 0 | 0 | 43 | 0 | 14 | 0 | 14 | 63
16 | COc1ccc(NC(=O)c2ccoc2)cc1-c1ccc(C(=O)NCC2CC2)cc1 [GW810437] | 0 | 9 | 24 | 0 | 12 | 20 | 31 | 0 | 12 | 0 | 7 | 0 | 0 | 0 | 15 | 15 | 0 | 0 | 0 | 50
17 | N#CC1(c2cccc(C(=O)Nc3cccc(Oc4ccc5nc(NC(=O)C6CC6)sc5n4)c3)c2)CC1 | 0 | 0 | 0 | 0 | 0 | 0 | 0 | 0 | 17 | 7 | 3 | 59 | 0 | 23 | 34 | 0 | 0 | 0 | 0 | 13
18 | CC(C)c1nc(-c2cccc(NS(=O)(=O)c3c(F)cccc3F)c2)c(-c2ccnc(Nc3ccc(N4CCOCC4)nc3)n2)s1.Cl [GSK1723980] | 0 | 0 | 0 | 0 | 0 | 0 | 0 | 0 | 0 | 0 | 0 | 20 | 18 | 85 | 0 | 0 | 0 | 16 | 0 | 0
19 | CN(C)CCOc1ccc(-c2cc(-c3ccc(Cl)c(O)c3)c(-c3ccncc3)[nH]2)cc1.Cl.Cl [SB-684387] | 30 | 9 | 54 | 8 | 13 | 26 | 45 | 22 | 0 | 13 | 45 | 54 | 7 | 20 | 33 | 10 | 0 | 39 | 0 | 3
20 | Cc1ccccc1CC(=O)N1CCc2cc(-c3cn(C)c4ncnc(N)c34)ccc21 [GSK2603346] | 0 | 0 | 0 | 25 | 0 | 0 | 0 | 0 | 0 | 0 | 0 | 15 | 0 | 5 | 0 | 0 | 0 | 15 | 20 | 0
